# Data published in the supplement of paper PMC7411640.
# Where a name gives a salt, the structure may show the parent alone.
# Test system: MDA-MB-468
# Assay: phospho-S6 immunofluorescence (DAPI-normalised), per-plate z-score; higher = higher phospho-S6 signal (less pathway suppression)
# Settings: 24 h
# Procedure: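 GPCR-targeted compound library (MedChemExpress HY-L006) tested on MDA-MB-468 PTEN-null TNBC cells in 384-well plates at 0.1, 1 or 10 uM, combined with vehicle, GDC0941 450 nM or lapatinib 1 uM, for 24 h. Phospho-S6 (S240/244) immunofluorescence normalised to DAPI and expressed as a per-plate z-score; values are the mean of biological triplicates.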
Compound,phospho-S6 immunofluorescence (z-score) (co-treatment: GDC0941 450 nM),phospho-S6 immunofluorescence (z-score) (co-treatment: lapatinib 1 uM),phospho-S6 immunofluorescence (z-score) (co-treatment: vehicle)
C=C[C@@]1(C)CC(=O)[C@]2(O)[C@@]3(C)[C@@H](O)CCC(C)(C)[C@@H]3[C@H](O)[C@H](OC(C)=O)[C@@]2(C)O1 [Forskolin] (compound 10 µM),1.82,2.65,0.23
CC(=O)OCC(=O)NCCCOc1cccc(CN2CCCCC2)c1 [Roxatidine (Acetate Hydrochloride)] (compound 10 µM),0.24,0.32,0.91
CN1CCN(C(=O)c2cc3cc(Cl)ccc3[nH]2)CC1 (compound 10 µM),0.27,-0.96,0.18
CN1Cc2c(N)cccc2C(c2ccccc2)C1 (centres undefined) [Nomifensine (maleate)] (compound 10 µM),-0.09,-0.69,-0.17
CCc1cc2c(cc1CC)CC(NC[C@H](O)c1ccc(O)c3[nH]c(=O)ccc13)C2 [Indacaterol (maleate)] (compound 10 µM),-0.81,-1.41,0.92
Cc1nc2ccc(NC(=O)Nc3ccnc4cccnc34)cc2o1 (compound 10 µM),0.6,-1.8,0.79
COCCc1ccc(OCC(O)CNC(C)C)cc1 (centres undefined) [Metoprolol (Succinate)] (compound 10 µM),0.44,-0.38,1.15
CCN1CCCC1CNC(=O)c1cc(S(=O)(=O)CC)c(N)cc1OC (centres undefined) [Amisulpride] (compound 10 µM),0.37,0.58,0.83
